Measured values reported in the supplement of paper PMC13392028.

System: PvIESI-1 RRM domain (Plasmodium vivax PVP01_0939900 aa 896-1203, GST fusion)
Test: RBNS R-value (6-mer enrichment in protein-bound RNA vs input library) (ratio); higher = stronger binding preference; the methods of the paper give 50 / 100 / 500 nM protein instead
Protocol: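 RNA Bind-n-Seq: recombinant GST-tagged IESI-1 RRM domain was incubated at room temperature with a random 40-nt in vitro transcribed RNA library at 250, 500 or 1000 nM protein. Bound RNA was pulled down on glutathione beads and sequenced. R-value is the enrichment of each 6-mer in the bound RNA relative to the input library. Each 6-mer sits inside the random 40-mer context, not as an isolated oligo. Values are replicate 1 only.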

| Sequence | RBNS R-value (protein concentration: 250 nM) | RBNS R-value (protein concentration: 500 nM) | RBNS R-value (protein concentration: 1000 nM) |
| --- | --- | --- | --- |
| AUUGAU | 3.54 | 3.72 | 3.67 |
| UGAUUG | 3.56 | 3.76 | 3.39 |
| UGAUAC | 2.41 | 2.83 | 2.87 |
| GAUGGC | 2.5 | 2.55 | 2.36 |
| UGAUAU | 2.45 | 2.79 | 2.9 |
| GACACC | 1.46 | 1.66 | 1.69 |
| UUGAUA | 2.87 | 3.36 | 3.32 |
| UGAUUA | 3.86 | 4.25 | 4.11 |
| ACCCGA | 1.44 | 1.74 | 1.74 |
| CCUUGA | 1.7 | 1.88 | 1.91 |
| CUGAUU | 3.89 | 4.11 | 3.75 |
| AUGAUU | 4.49 | 4.79 | 4.59 |
| CUUGAU | 3.23 | 3.65 | 3.49 |
